Laboratory results from PubChem BioAssay AID2314 (National Center for Advancing Translational Sciences (NCATS), 2010).
Values joined by “and” are separate entries in the source; they are usually repeats but may differ in a detail not shown here. Equal values may be shown once. The whole screen tested about 300,000 compounds, of which about 37,000 (12%) were called active. The entries come from a sample that favours actives as a whole. Values without a mark were called inactive. No stated cut-off is given here; in the data, active means max response mostly above about 13% (no sharp cut-off); inactive means mostly below about 14%.

Assay: Cycloheximide Counterscreen for Small Molecule Inhibitors of Shiga Toxin; further: read at 38.3 µM for the half of the compounds with a filed dose; 0% is about no effect
Settings: cell reporter, cycloheximide protein synthesis inhibition counterscreen; active compounds read high

| SMILES | max response |
| --- | --- |
| COc1cccc(NC(=O)Cn2c3ccc(F)cc3c3nc4n(c(=O)c32)CCS4)c1 | 4.56% |
| COCCNc1cc(-c2ccccc2)nc2cc(-c3cccc(F)c3)nn12 | -0.87% |
| O=C(CN1CCN(c2nc(-c3ccccc3)cs2)CC1)NCc1ccc2c(c1)OCO2 | -2.7% |
| COc1ccc(C(CC(=O)c2ccccc2)S(=O)(=O)c2ccccc2)cc1 (stereo not drawn) | 30% (active) |
| O=C(CSc1ccccc1)Nc1cc(Cl)ccc1Oc1ccccc1 | -2.3% |
| CC(C)(C)C1C/C(=C/c2ccco2)C(=O)/C(=C/c2ccco2)C1 (stereo not drawn) | 46.9% (active) |
| CCCOc1cccc(C(=O)Nc2nnn(CCC)n2)c1 | 26.2% (active) |
| Cc1ccc(-c2nn(-c3ccccc3)cc2/C=N/NC(=O)c2ccc3c(c2)OCO3)cc1 | 16.9% (active) |
| Oc1ccc(-c2csc(Nc3cccnc3)n2)cc1 | 33.7% (active) |
| Cc1cccc(OCC(=O)NCCNC(=O)c2cccnc2)c1 | -6.99% |
| CN(C)Cc1c(O)ccc2occ(C(O)c3ccccc3)c12 (stereo not drawn) | 17.6% (active) |
| O=C(CSc1nc(C2CC2)nc2ccccc12)Nc1cccc(O)c1 | -1.26% |
| Cc1ccc(C(=O)NCCNC(=O)c2ccccc2)cc1 | 2.82% |
| COc1ccc(N2CCN(C(=O)CCSCc3ccccc3F)CC2)cc1 | 7.14% |
| CN(C)C(=S)Nc1ccc(Br)cc1Cl | -1.09% |
| CC1CCc2sc3nc(N4CCN(CCO)CC4)n4ncnc4c3c2C1 (stereo not drawn) | 22.8% (active) |
| Cc1ccc(NC(=O)C2CCN(S(=O)(=O)c3ccc4c(c3)NC(=O)CO4)CC2)cc1C | 1.16% |
| COc1ccc(SC[C@H](Cc2ccccc2)N2CCN(CCc3ccccc3)CCC2=O)cc1 | -4.06% |
| COc1ccc(-c2oc3ncnc(NCCCO)c3c2-c2ccc(OC)cc2)cc1 | -2.49% |
| COc1ccc(CCNC(=O)C2CC3Cn4c(nc5cc(C)c(C)cc54)C3N2C)cc1 (stereo not drawn) | -2.66% |
| O=C(C1CCCO1)N1CCN(S(=O)(=O)c2ccc(Br)cc2)CC1 (stereo not drawn) | -1.38% |
| O=C(CNC1CCCCC1)NCC1(c2ccccc2)CCCC1 | -3.76% |
| C=CCN(c1ccc(Cl)cc1)S(=O)(=O)c1cccc(C(=O)OCC(=O)N(C)C)c1 | -6.49% |
| CN(c1ccc(O)cc1)c1nc(-c2cccnc2)cs1 | 56.1% (active) |

| SMILES | max response |
| --- | --- |
| O=c1[nH]c(SCc2cccc(F)c2)nc2ccccc12 | 0.0734% |
| CCOC(=O)C1=C(CN2CCCCCC2)NC(=O)NC1c1cccc([N+](=O)[O-])c1 (stereo not drawn) | -4.55% |
| Cc1ccc(NC(=O)C2CCCN2C(=O)OCc2ccccc2)cc1C (stereo not drawn) | 7.92% |
| COc1cccc(N(CC(=O)Nc2cccc(F)c2)S(C)(=O)=O)c1 | -5.13% |
| COc1ccc(/C=C/C(=O)c2ccc(OC)cc2O)cc1 | 41.2% (active) |
| Fc1ccc(/C=N/Nc2nc(-c3cccnc3)nc3ccccc23)cc1 | 46.2% (active) |
| COc1ccc(C(C)NC(=O)C2CCCC2)cc1 (stereo not drawn) | -0.457% |
| O=C(CC(c1ccccc1)c1ccccc1)NCC(O)c1ccc([N+](=O)[O-])cc1 (stereo not drawn) | -4.98% |
| COc1cccc(NC(=S)NC(=O)c2c(Cl)c(C)nn2C)c1 | 18.3% |
| Cc1ccc(Cl)cc1NC(=O)C1CCCN(c2cnccn2)C1 (stereo not drawn) | -5.58% |
| CCCOc1ccc(C2=CSC3=NCCN23)cc1Cl | 1.92% |
| C[C@@H]1CC[C@@]2(OC1)O[C@H]1C[C@H]3[C@@H]4CC=C5C[C@@H](O)[C@H](O)C[C@]5(C)C4CC[C@]3(C)[C@H]1[C@@H]2C (stereo partly drawn) | -6.07% |
| Clc1ccc(-n2nnnc2-c2cnc(-c3ccccn3)nc2-c2cccs2)cc1 | -3.52% |
| Cc1ccc(C)c(NC(=S)NNC(=S)Nc2ccc(C(C)C)cc2)c1 | 31% (active) |
| COc1ccc(/C=N/Nc2ncnc3sc4c(c23)CCCC4)cc1O | 27.5% (active) |
| COc1ccc(C/C(N)=N/OC(=O)c2ccco2)cc1OC | 22.4% (active) |
| Cc1ccc(NC(=S)NCCN2CCOCC2)cc1 | -2.44% |
| Cc1sc2nc(SCCO)n(-c3ccccc3)c(=O)c2c1C | 1.18% |
| CCOc1ccc(C(O)Cn2c(=N)n(CCN3CCCCC3)c3ccccc32)cc1 (stereo not drawn) | -4.27% |
| Cc1ccccc1-c1n[nH]c(=S)n1C | 6.29% |
| COc1ccc(/C(O)=C2/C(=O)C(=O)N(CCCN(C)C)C2c2ccccc2)cc1OC (stereo not drawn) | 5.45% |
| CCOCc1nnc(NC(=O)CCS(=O)(=O)Cc2ccccc2)s1 | -1.02% |
| CSc1ncc(C(=O)NCCCc2ccccc2)c(C)n1 | 10.8% |
| COc1ccc(C(C(=O)NC(C)(C)C)N(C(=O)Cn2nnc3ccccc32)c2ccc(C(C)=O)cc2)cc1O (stereo not drawn) | 14.1% (active) |

| SMILES | max response |
| --- | --- |
| CC(C)CC(CC(C)C)=NNC(=O)c1ccc(CSc2nncn2C)cc1 | -1.48% |
| CCN1C(=S)N[C@@H](CCc2ccccc2)[C@H](C(=O)OC)[C@H]1C | -1.59% and -1.62% |
| Nc1cc(N)nc(SCc2ccc(Cl)cc2)n1 | 15.3% |
| O=C(/C=C/c1ccc2c(c1)OCO2)NCc1cn2cc(Cl)ccc2n1 | 2.11% |
| O=C(NCc1cn2ccsc2n1)Nc1ccc(Cl)cc1 | 1.41% |
| CCc1cccc(C)c1NS(=O)(=O)c1c(C)nc2sccn2c1=O | -1.71% |
| COc1ccc(CNC(=O)COC(=O)/C=C/c2ccc(S(=O)(=O)N3CCOCC3)cc2)cc1 | 9.31% |
| Cc1ccccc1NC(=O)CN1C(=O)N/C(=C\c2cccn2-c2cccc(C(=O)O)c2)C1=O | -9.3% |
| CN(/C(=N/S(=O)(=O)c1cccs1)c1ccccc1)c1ccc(O)cc1 | 11.5% |
| CCN(CC)CCN(C(=O)c1ccc(N2C(=O)CCC2=O)cc1)c1nc2cc3c(cc2s1)OCO3 | 14.3% |
| CN(NS(=O)(=O)c1cccs1)c1ncc(C(F)(F)F)cc1Cl | -0.853% |
| Cc1cc(C(=O)OCC(=O)N2c3ccccc3NC(=O)C2(C)C)c(C)n1-c1ccccc1 | -2.79% |
| CC(=O)Nc1ccc(S(=O)(=O)Nc2cc(C)cn(Cc3ccc(C)cc3)c2=O)cc1 | 10.7% |
| COc1ccc(-n2ncc3c(N4CCCc5ccccc54)ncnc32)cc1 | 44.9% (active) |
| CC(C)OC(=O)CN1CCN(c2ccc(Cl)cc2)CC1 | -1.75% |
| CC1CC(C)CN(CCOc2cccc3ccccc23)C1 (stereo not drawn) | -3.88% |
| Cc1ccc(OCC(=O)NCCCNC(=O)c2ccco2)cc1C | -3.33% |
| CN(CCO)S(=O)(=O)c1ccc2c(c1)C(=O)c1cc(S(=O)(=O)N(C)CCO)ccc1-2 | -1.96% |
| O=C(Nc1cc(C(F)(F)F)ccc1Cl)c1cc(C2CC2)on1 | -4.3% |
| Cc1cc(C)nc(NC(=O)C(C)N2C(=O)c3ccccc3C2=O)n1 (stereo not drawn) | -0.537% |
| C[C@H](NC(=O)NCCc1ccccc1)C(=O)O | -6.82% |
| Cn1c(SCc2ccc(F)cc2)nnc1-c1ccncc1 | 10.5% |
| COc1ccc(C(=O)NC2CC2)cc1OC1CCN(Cc2ccc(SC)cc2)CC1 | 10.6% |
| O=C(C1CCC(=O)N(C2CC2)C1)N1CCN(c2ccc(Cl)cc2)CC1 (stereo not drawn) | -2.23% |

| SMILES | max response |
| --- | --- |
| CC1CN(S(=O)(=O)c2ccccc2)C(C)CN1S(=O)(=O)c1ccccc1 (stereo not drawn) | -3.63% |
| CC(C)C[C@H](NC(=O)C1CC(=O)N(c2ccc3c(c2)OCCO3)C1)C(=O)NC1CCCC1 (stereo partly drawn) | 6.36% |
| Cn1c(N)c(C(=O)COC(=O)/C=C/c2ccc(OC(F)F)cc2)c(=O)n(C)c1=O | 9.63% |
| CCOc1ccc(NC(=O)N(CCC(C)C)C(C)c2ccco2)cc1 (stereo not drawn) | 8.57% |
| COc1ccc(C=Nc2cccc3ncccc23)cc1 | 5.61% |
| CC(=O)Cc1nsc(NC(=O)c2csc3c2CCCC3)n1 | 16.6% (active) |
| O=C(NCCOc1ccccc1Cl)C(=O)Nc1ccccc1 | -6.33% |
| Cc1ccccc1Cn1c2ccccc2c2cnn(CC(=O)NCc3ccco3)c(=O)c21 | 1.52% |
| CCNC(=O)c1sccc1-n1cccc1 | 2.68% |
| Cc1cccc(NC(=O)Cc2ccc(Br)cc2)n1 | 33.4% (active) |
| COC(=O)c1ccccc1NC(=O)C1(S(=O)(=O)c2ccc(Cl)cc2)CC1 | -5.97% |
| CN(C(=O)COc1nnc(-c2cccs2)c(-c2cccs2)n1)c1ccccc1 | 0.449% |
| N#Cc1c(-c2ccccc2)c(-c2ccccc2)n[nH]c1=O | 0.547% |
| COc1ccc(NC(=O)CCCN2C(=O)C(c3ccccc3)Oc3cccnc32)cc1 (stereo not drawn) | 21.3% |
| COCCOC(=O)c1c(C)oc2cc(Br)c(OCC(N)=O)cc12 | -1.75% |
| COc1ccc(CCN2C(=O)C(C)=C(C)C2=O)cc1OC | 1.83% |
| COCCN(C(=O)CCC(=O)Nc1nccs1)C(C(=O)NCCC(C)C)c1ccc(F)cc1 (stereo not drawn) | -2.06% |
| Cc1ccc(OC(=O)c2cc3ccccc3o2)cc1 | 13.6% |
| CCCCC(C(=O)OCC(=O)c1ccc(OC)cc1)N1C(=O)c2ccccc2C1=O (stereo not drawn) | 1.39% |
| CCOc1ccc(Nc2nc(Cl)nc(N3CCN(c4ccc(OC)cc4)CC3)n2)cc1 | 1.38% |
| COc1ccc(CNc2nc3c(c(=O)[nH]c(=O)n3C)n2Cc2ccccc2)cc1 | 1.15% |
